Results on 40 compounds are retold here after PubChem BioAssay (EPA / NIEHS).

The source made the active and inactive calls. How the source made its calls: active means hit-call score of the fitted dose curve at least 0.9, where 1 is the maximum; inactive means score below 0.9.

Read-out in the assay: MYC, MYC (gene 4609)
In words: LTEA_HepaRG_MYC: Life Technologies and Expression Analysis (LTEA) Assay for MYC using HepaRG (AID 2283518). Conditions: mRNA level, 48 h; actives raise or lower the signal. As for the experimental part:
LTEA_HepaRG is a cell based, multiplexed-readout assay that uses HepaRG, a human liver cell line, with measurements taken at 48 hours after chemical dosing on a 96-well plate.LTEA_HepaRG_MYC is one of 102 assay component(s) measured in the LTEA HepaRG cell culture assay. It is a marker of Cell proliferation, survival, death.Data from the assay component LTEA_HepaRG_MYC was analyzed into 1 endpoint. This assay endpoint, LTEA_HepaRG_MYC, was analyzed with bidirectional fitting relative to DMSO as the negative control and baseline of activity. Using a type of inducible reporter, measures of mRNA induction for gain or loss-of-signal activity can be used to understand regulation of transcription factor activity. To generalize the intended target to other relatable targets, this assay endpoint is annotated to the dna binding intended target family, where the subfamily is basic helix-loop-helix leucine zipper.
A total of 1060 chemcials from the ToxCast library were tested in eight-point concentration-response experiments. Cell culture and cytotoxicity assays were conducted at Thermo Fisher Scientific's Custom Services facility (Madison, WI). A single lot of human HepaRG cells (Thermo Fisher Scientific, Frederick, MD) was used for the cell culture experiments. 96-well format collagen type I coated plates of human HepaRG cells were prepared using established methods. Briefly, cryopreserved HepaRG cells were thawed, plated at a density of approximately 100,000 cells/well in HepaRG Thaw, Plate, and General Purpose media (HPRG770, Thermo Fisher Scientific), and incubated for 48 hours. 0.5% DMSO was selected as vehicle control to balance the requisite need of DMSO in HepaRG cultures to maintain differentiation (for example, baseline metabolism, proportions of hepatocytes vs. cholangiocytes), while enabling further hepatic receptor pathway activation (for example, PXR and CAR) in response to chemical exposure. 48 hours after plating, the culture medium was replaced with HepaRG Serum-Free Incudtion Media. Cells were exposed to each test chemical in duplicate and maintained in CO2 incubators for another 48 hours. Chemical plates were thawed to room temperature and 200x concentrations of treatment groups were prepared. 8-point conentration-reponse curves were made with the highest exposure at 100 uM, followed by half-log dilutions, all in 0.5% DMSO. Each test plate contained variouse controls, induction positive controls (1mM phenobarbital), cytotoxicity positive controls ([…] aflatoxin B1), vehicle controls (0.5% DMSO), and total lysis controls (0.5% DMSO). Cell morphology images were taken using an Essen IncuCyte FLR automated microscope, with six 96-well plates imaged in about 24 minutes. Images were captured and exported and JPEG files. Spent culture media was transfered to black-well plates for the LDH assay, and remaining media was sorted at -80 C for later use. Cells were treated with RLT buffer and frozen until shipped for gene expression analysis. Total RNA was isolated from the cell suspension in 75 uL of Buffer RLT (Qiagen, Germantown, MD 20874) by Quintiles/Expression Analysis (Durham, NC) using a custom isolation procedure. Total RNA from each plate well was transferred to a preamplification plate. Fluidigm's 96.96 Dynamic ArrayTM (Fluidigm, Amsterdam, the Netherlands) technology was used for gene expression analyses by quantitative reverse transcription polymerase chain reaction (qRT-PCR, performed by Quintiles/Expression Analysis, Durham, NC)89. Standard TaqManTM Assays (Applied Biosystems/ThermoFisher Scientific, Foster City, CA) were used to assess the expression of 93 genes selected based on their selectivity and sensitivity to important hepatic receptors known to be modulated by environmental chemicals; importance in human hepatocyte functionality; and hepatotoxicity. […]
As to `CC(C)(C)c1ccc(O)cc1`, the outcome was inactive. Same read-out and setting: the result for `CCCN(CCC)c1c([N+](=O)[O-])cc(C(C)C)cc1[N+](=O)[O-]` reads “inactive”; that for `CC(Cc1ccc(OCC(=O)O)cc1)NCC(O)c1csc(C(F)(F)F)n1` (stereo not given), “inactive”; that for `CN(C)C(=O)Cl`, “inactive”. On the same count and under the same terms, then `c1ccc2c(c1)Nc1ccccc1S2`, with “inactive”; and `c1cc2c3c(cccc3c1)CC2`, with “inactive”.

What is called AC50 is the midpoint of the concentration-response curve, whichever way the signal moves. As for `Nc1ccc2ccccc2c1`, the concentration at half-maximal activity (AC50) is 50 µM (active). On to `CCC(C)(C)c1ccc(O)cc1`, for which the compound was called inactive. Take `COCCOCCO`: the compound was called inactive.

For the compound `Nc1ccc(Cl)cc1`, the compound was classed as inactive. In the case of `CCC1(c2ccccc2)C(=O)N=C(O)NC1=O` (stereo not given), the call was inactive.

Take `c1ccc(OP(Oc2ccccc2)Oc2ccccc2)cc1`: the compound was classed as inactive. As to `CCCCN(CCCC)SN(C)C(=O)Oc1cccc2c1OC(C)(C)C2`, the compound was classed as inactive. The same measure, in the same setting: then `O=C(O)C1C(C(=O)O)C2(Cl)C(Cl)=C(Cl)C1(Cl)C2(Cl)Cl` (stereo not given), with “inactive”. Regarding `O=P(Oc1ccccc1)(Oc1ccccc1)Oc1ccccc1`, the compound was called inactive. Same read-out and setting: the result for `CCN(CC)c1ccccc1` reads “inactive”.

`ClC1=C(Cl)C2(Cl)C3C(Cl)C(Cl)CC3C1(Cl)C2(Cl)Cl` (stereo not given): the AC50 was 50 µM (active). Regarding `CCOS(=O)(=O)OCC`, the result was inactive.

For the compound `CCOP(=S)(Oc1ccc([N+](=O)[O-])cc1)c1ccccc1` (stereo not given), the compound was classed as inactive. On the same count and under the same terms, the result for `O=[N+]([O-])c1ccc(Cl)c(Cl)c1` reads “inactive”; that for `ClC(Cl)c1ccccc1`, “inactive”. On the same count and under the same terms, then `CCCCc1ccccc1`, with “inactive”; and `CCOc1ccc(C(C)(C)COCc2cccc(Oc3ccccc3)c2)cc1`, with “inactive”. On to `[N-]=[N+]=[N-]`, for which the AC50 was 80 µM (active). As for `CCNc1nc(Cl)nc(NC(C)(C)C)n1`, the result was inactive. As to `CCCCN(CCCC)N=O`, the outcome was inactive.

Turning to `CSC(C)(C)C=NO`, the result was inactive. Same read-out and setting: the result for `O=C(O)C(Cl)Cl` reads “inactive”. The same measure, in the same setting: the result for `CCOC(=O)c1ccccc1C(=O)OCC` reads “inactive”; that for `Cc1ccc([N+](=O)[O-])cc1C`, “inactive”; that for `ClC(Cl)(Cl)c1ccccc1`, “inactive”. Still for that read-out and setting: the result for `CC(C)(C)OOC(C)(C)C` reads “inactive”; that for `Cc1ccc(O)cc1C`, “inactive”; that for `Cc1ccc(N)cc1N`, “inactive”.

`c1nc[nH]n1`: the AC50 was 0.104 µM (active). Turning to `CC(Cl)(Cl)C(=O)O`, the compound was called inactive. On the same count and under the same terms, the result for `CCOP(=S)(OCC)SCSCC` reads “inactive”. Turning to `Nc1cc2c3c(c1)C(c1ccccc1)=N[C@@H](NC(=O)c1cccnc1)C(=O)N3CC2`, the compound was classed as inactive. With `Cc1cccc(N)c1`, the compound was called inactive. On the same count and under the same terms, then `OCC1CO1` (stereo not given), with “inactive”.
